Results on 47 compounds are retold here after the supplement of paper PMC13380429.

Structures are written as SMILES.

Test [1] has as its system Vero E6 infected with SARS-CoV-2. The test is described as follows: morphology score (similarity to uninfected cells); higher = more like uninfected cells. The note with it: 24 h.
Test [2] shares this test system. The test is described as follows: SARS-CoV-2 infection rate relative to infected DMSO; higher = more infection, active = 60 or less. The note with it: 24 h.

With `C[N+]1(C)[C@@H]2C[C@@H](OC(=O)C(O)(c3cccs3)c3cccs3)C[C@H]1[C@@H]1O[C@@H]12` [tiotropium] (10 µM), the morphology score in test [1] was 0.0776. In test [2], the SARS-CoV-2 infection rate is 100% (inactive).
On the same counts, the results for `CC(=O)OC[C@H](N)C(=O)O` [O-acetyl-L-serine] (10 µM) are 0.0719 and 88% (inactive).
The corresponding values for `CC1=C(/C=C/C(C)=C/C=C/C(C)=C/C=C/C=C(C)/C=C/C=C(C)/C=C/C2=C(C)CCCC2(C)C)C(C)(C)CCC1` [beta-carotene] (10 µM) are 0.0662 and 112% (inactive).
In the case of `Nc1ccncc1N` [amifampridine] (10 µM), the morphology score in test [1] stood at 0.0643. The SARS-CoV-2 infection rate in test [2] is 92% (inactive).
The corresponding values for `CC(C)C[C@@H](NC(=O)[C@H](Cc1ccccc1)NC(=O)CNC(=O)[C@@H](C)NC(=O)[C@@H](N)Cc1ccc(O)cc1)C(=O)O` (10 µM) are 0.159 and 97% (inactive).
The corresponding values for `Oc1ccc([C@@H]2Oc3ccc(O)cc3[C@@H]3CCC[C@@H]32)cc1` [erteberel] (10 µM) are 0.0963 and 113% (inactive).
On the same counts, the results for `COC1=C[C@@H]2[C@@H]3Cc4ccc(OC)c(O)c4[C@]2(CCN3C)CC1=O` [sinomenine] (10 µM) are 0.141 and 122% (inactive).
The compound `CC1(C)OC[C@@H](COC(=O)CCc2ccc(OC[C@@H](O)CNCCNC(=O)N3CCOCC3)cc2)O1` [landiolol] (10 µM) gave a morphology score in test [1] of -0.108. Also, in test [2], the SARS-CoV-2 infection rate is 113% (inactive).
The corresponding values for `Cc1ccc(S(=O)(=O)Nc2ccc3c(c2)c(C(=O)C(F)(F)F)cn3CC(=O)N[C@@H](CC(C)C)C(=O)O)cc1` (10 µM) are 0.0604 and 104% (inactive).
The corresponding values for `C[S+]([O-])c1ccc(-c2nc(-c3ccc(F)cc3)c(-c3ccncc3)[nH]2)cc1` (centres undefined) (10 µM) are 0.0867 and 95% (inactive).
The corresponding values for `O=C(Nc1ccccc1)OCC(CN1CCCCC1)OC(=O)Nc1ccccc1` (centres undefined) [diperodon] (10 µM) are -0.0894 and 108% (inactive).
As for `CCCCOC(=O)c1cc2c(cn1)[nH]c1ccccc12` [beta-CCB] (10 µM), the morphology score in test [1] is 0.156. The SARS-CoV-2 infection rate in test [2] is 94% (inactive).
The corresponding values for `Cc1c(-c2ccccc2)oc2c(C(=O)OCCN3CCCCC3)cccc2c1=O` [flavoxate] (10 µM) are 0.4 and 88% (inactive).
Regarding `CCCCC#Cc1nc(NC)c2ncn([C@@H]3O[C@H](CO)[C@@H](O)[C@H]3O)c2n1` (10 µM), the morphology score in test [1] was 0.143. For the same compound, the SARS-CoV-2 infection rate in test [2] is 96% (inactive).
`Cc1cc(C)cc(C(=O)NOCCCCCC(=O)NO)c1` (10 µM): the morphology score in test [1] was -0.485. Further, the SARS-CoV-2 infection rate in test [2] was 124% (inactive).
On the same counts, the results for `Cc1cc(C)nc(NS(=O)(=O)c2ccc(N)cc2)n1` [sulfamethazine] (10 µM) are 0.0855 and 111% (inactive).
The corresponding values for `CC(COc1ccccc1)N(CCCl)Cc1ccccc1` (centres undefined) [phenoxybenzamine] (10 µM) are 0.146 and 106% (inactive).
The corresponding values for `CCCCOc1ccc(C(=O)Nc2ccc(F)cc2F)cc1` (10 µM) are 0.18 and 106% (inactive).
In turn, `O=C(O)c1ccc2c(c1)C(=O)N(c1cccc(Oc3ccc([N+](=O)[O-])cc3)c1)C2=O` (10 µM) displayed a morphology score in test [1] of 0.173. The SARS-CoV-2 infection rate in test [2] is 99.5% (inactive).
On the same counts, the results for `CCOc1ccc(S(=O)(=O)O)c2cccnc12` [actinoquinol] (10 µM) are 0.0631 and 112% (inactive).
`C=C(C)[C@@H]1CC[C@]2(C(=O)O)CC[C@]3(C)[C@H](CC[C@@H]4[C@@]5(C)CC[C@H](OC(=O)CC(C)(C)C(=O)O)C(C)(C)[C@@H]5CC[C@]43C)[C@@H]12` [bevirimat-dimeglumine] (10 µM) registered a morphology score in test [1] of -0.0115. Moreover, the SARS-CoV-2 infection rate in test [2] is 113% (inactive).
The corresponding values for `COC(=O)N/N=C/c1c[n+]([O-])c2ccccc2[n+]1[O-]` [carbadox] (10 µM) are 0.227 and 85% (inactive).
With `O=C(NCCCNc1nc(Nc2cccc(NC(=O)N3CCCC3)c2)ncc1I)c1cccs1` (0.833333 µM), the morphology score in test [1] worked out at 0.0981. The SARS-CoV-2 infection rate in test [2] is 118% (inactive).
The corresponding values for `O=P(O)(O)C(O)(Cn1ccnc1)P(=O)(O)O` [zoledronic-acid] (10 µM) are 0.0372 and 116% (inactive).
The corresponding values for `CO/N=C(\C(=O)N[C@@H]1C(=O)N2C(C(=O)O)=C(CSc3nc(C)c(CC(=O)O)s3)CS[C@H]12)c1csc(N)n1` [cefodizime] (10 µM) are 0.129 and 101% (inactive).
In test [1], `CN(C)CCN(Cc1ccccc1)c1ccccn1` [tripelennamine] (10 µM) returned a morphology score of -0.0386. In addition, in test [2], the SARS-CoV-2 infection rate was 110% (inactive).
The corresponding values for `CC(=O)CC(=O)O` [lithium-acetoacetate] (10 µM) are 0.0997 and 102% (inactive).
On the same counts, the results for `CN(Cc1ccccc1)C(=O)[C@H](Cc1ccc2ccccc2c1)NC(=O)[C@@H]1CCCN1C(=O)Nc1ccccc1[N+](=O)[O-]` (10 µM) are 0.00351 and 108% (inactive).
The corresponding values for `c1ccc2nc(C3=NCCN3)ccc2c1` (10 µM) are 0.125 and 93% (inactive).
`NNC(=O)c1ccncc1` [isoniazid] (10 µM): the morphology score in test [1] is -0.115. In addition, in test [2], the SARS-CoV-2 infection rate was 111% (inactive).
On the same counts, the results for `Cn1nc(C(C)(C)C)cc1C(=O)N[C@@H](Cc1cccc(Cl)c1)C(=O)NCC#N` [cathepsin-inhibitor-1] (10 µM) are 0.186 and 97.5% (inactive).
On the same counts, the results for `O=C1NC(=O)/C(=C/c2ccc3nccc(-c4ccncc4)c3c2)S1` (0.833333 µM) are 0.151 and 108% (inactive).
Regarding `FC(F)(F)Oc1ccc2nc(-c3ccc(OCCOCCOc4ccc(-c5nc6ccc(OC(F)(F)F)cc6[nH]5)nc4)cn3)[nH]c2c1` (10 µM), the morphology score in test [1] was -0.247. Further, the SARS-CoV-2 infection rate in test [2] was 116% (inactive).
As to `Cc1ccsc1/C=C/C1=NCCCN1C` [morantel] (10 µM), in test [1], the morphology score was -0.00401. Also, in test [2], the SARS-CoV-2 infection rate was 99.5% (inactive).
The corresponding values for `C#C[C@]1(O)CC[C@H]2[C@@H]3CCC4=CC(=O)CC[C@@H]4[C@H]3CC[C@@]21C` [Norethindrone (Norethisterone)] (10 µM) are -0.0201 and 112% (inactive).
The corresponding values for `Clc1ccc([C@]23CNC[C@H]2C3)cc1Cl` [amitifadine] (10 µM) are 0.0575 and 110% (inactive).
The corresponding values for `N#CCC(=O)c1ccccc1` (10 µM) are 0.0172 and 112% (inactive).
`COC(=O)C1=C(C)NC(C)=C([N+](=O)[O-])[C@@H]1c1ccccc1C(F)(F)F` (racemic) (10 µM) had a morphology score in test [1] of 0.192. The SARS-CoV-2 infection rate in test [2] is 91.8% (inactive).
On the same counts, the results for `O=C(NCCCN1CCCCCC1)C(c1ccccc1)C1CCCCC1` (centres undefined) (10 µM) are 0.404 and 75.5% (inactive).
On the same counts, the results for `O=C(O)c1ccccc1Nc1cccc(C(F)(F)F)c1` [flufenamic-acid] (10 µM) are 0.156 and 99.5% (inactive).
The corresponding values for `C[C@@H]1C[C@H]2[C@@H]3C[C@H](F)C4=CC(=O)C=C[C@]4(C)[C@@]3(Cl)[C@@H](O)C[C@]2(C)[C@H]1C(=O)COC(=O)C(C)(C)C` [clocortolone-pivalate] (10 µM) are 0.067 and 98% (inactive).
In turn, `CC(=O)S[C@@H]1CC2=CC(=O)CC[C@]2(C)[C@H]2CC[C@@]3(C)[C@@H](CC[C@@]34CCC(=O)O4)[C@H]12` [spironolactone] (10 µM) yielded a morphology score in test [1] of 0.291. The SARS-CoV-2 infection rate in test [2] is 98.5% (inactive).
Consider `CC1=C(C(=O)OC2CCCCC2)C(c2ccc([N+](=O)[O-])cc2)C2=C(CC(C)(C)CC2=O)N1` (centres undefined) (0.833333 µM), for which the morphology score in test [1] was -0.0965. For the same compound, the SARS-CoV-2 infection rate in test [2] is 104% (inactive).
The corresponding values for `O=C(O)c1cc(O)c2c(Cl)cc(Cl)cc2n1` [5,7-dichlorokynurenic-acid] (10 µM) are -0.0314 and 104% (inactive).
The compound `O=C(/C=C/c1ccc(O)cc1)c1ccc(O)cc1O` [isoliquiritigenin] (10 µM) had a morphology score in test [1] of 0.403. For the same compound, the SARS-CoV-2 infection rate in test [2] is 103% (inactive).
With `Clc1ccc2nsnc2c1NC1=NCCN1` [tizanidine] (10 µM), the morphology score in test [1] was -0.0251. Also, the SARS-CoV-2 infection rate in test [2] was 112% (inactive).
The corresponding values for `CCc1cc2c(s1)-n1c(C)nnc1CN=C2c1ccccc1Cl` [etizolam] (10 µM) are -0.0349 and 103% (inactive).
